Laboratory results published in the supplement of paper PMC10849652.
Targets with a hit are over-represented here; the source holds about 7,900 in all. About 0.6% of all pairs of compound and target were hits.

compound: C1=CC(=CC=C1C2=NC3=C(N2)C=C(C=C3)C(=O)N)OC4=CC=C(C=C4)Cl; test: log2 fold change, soluble protein after heating vs DMSO (PISA); higher = thermal stabilisation; K562 cells, 10 uM, 30 min; active = over 0.2 and 3.5 SD of the protein, either way, in both replicates (recomputed)
Procedure, shortened: (§1)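 Thermal stability values are relative to control samples and come from duplicates. They are expressed as log2 fold changes. For measurement, K562 cells (2×10^6 cells/mL) received 10 μM compound for 30 min, and aliquots were heated for 3 min over 48°C-58°C, pooled, and extracted at 4°C in PBS with 0.5% NP-40. Soluble protein, the supernatant after 21,000xg for 90 min, was quantified by TMTpro 16plex LC-MS/MS with equalised channel sums.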

UniProt Q9NZC3, sequence (Q9NZC3 whole entry, looked up): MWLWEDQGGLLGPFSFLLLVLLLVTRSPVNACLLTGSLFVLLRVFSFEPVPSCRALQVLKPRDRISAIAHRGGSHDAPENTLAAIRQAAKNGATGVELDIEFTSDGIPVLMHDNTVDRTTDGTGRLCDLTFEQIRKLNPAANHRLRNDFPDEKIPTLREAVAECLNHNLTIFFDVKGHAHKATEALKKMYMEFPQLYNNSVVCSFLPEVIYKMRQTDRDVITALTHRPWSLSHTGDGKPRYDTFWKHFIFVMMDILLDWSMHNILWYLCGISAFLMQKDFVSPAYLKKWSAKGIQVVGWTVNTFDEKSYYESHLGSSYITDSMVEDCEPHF
UniProt P55084, sequence (P55084 whole entry, looked up): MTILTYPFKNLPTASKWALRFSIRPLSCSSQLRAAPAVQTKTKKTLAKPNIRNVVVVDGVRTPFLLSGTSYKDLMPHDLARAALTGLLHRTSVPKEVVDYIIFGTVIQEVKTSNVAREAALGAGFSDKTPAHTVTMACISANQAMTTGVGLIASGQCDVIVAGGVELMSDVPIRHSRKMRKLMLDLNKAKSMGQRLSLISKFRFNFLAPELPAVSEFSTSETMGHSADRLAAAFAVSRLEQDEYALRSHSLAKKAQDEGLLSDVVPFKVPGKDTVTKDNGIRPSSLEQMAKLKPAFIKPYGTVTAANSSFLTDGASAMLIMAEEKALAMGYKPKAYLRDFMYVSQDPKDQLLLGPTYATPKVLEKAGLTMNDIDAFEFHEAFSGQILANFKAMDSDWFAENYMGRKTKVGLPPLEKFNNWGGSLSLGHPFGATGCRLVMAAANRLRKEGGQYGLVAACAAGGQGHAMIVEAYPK
UniProt Q96HJ9, sequence (Q96HJ9 whole entry, looked up): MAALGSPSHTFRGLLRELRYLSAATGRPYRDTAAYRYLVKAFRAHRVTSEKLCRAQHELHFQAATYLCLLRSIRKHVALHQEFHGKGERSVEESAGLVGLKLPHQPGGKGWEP
UniProt Q10472, sequence (Q10472 whole entry, looked up): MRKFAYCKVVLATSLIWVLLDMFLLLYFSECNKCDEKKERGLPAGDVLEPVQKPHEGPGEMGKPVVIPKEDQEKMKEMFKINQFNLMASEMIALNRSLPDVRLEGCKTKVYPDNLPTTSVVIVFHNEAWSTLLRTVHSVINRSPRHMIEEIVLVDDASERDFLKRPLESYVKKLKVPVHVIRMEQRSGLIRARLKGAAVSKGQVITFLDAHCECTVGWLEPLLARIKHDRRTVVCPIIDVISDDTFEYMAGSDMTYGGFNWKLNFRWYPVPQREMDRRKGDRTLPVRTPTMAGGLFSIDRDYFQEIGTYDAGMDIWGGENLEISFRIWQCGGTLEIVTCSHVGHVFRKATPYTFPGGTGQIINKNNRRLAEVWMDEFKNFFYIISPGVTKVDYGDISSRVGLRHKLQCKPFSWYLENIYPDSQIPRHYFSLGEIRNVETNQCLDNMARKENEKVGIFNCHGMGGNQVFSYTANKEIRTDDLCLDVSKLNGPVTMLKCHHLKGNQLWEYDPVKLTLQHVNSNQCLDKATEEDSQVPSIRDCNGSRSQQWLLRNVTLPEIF
UniProt P15976, sequence (P15976 whole entry, looked up): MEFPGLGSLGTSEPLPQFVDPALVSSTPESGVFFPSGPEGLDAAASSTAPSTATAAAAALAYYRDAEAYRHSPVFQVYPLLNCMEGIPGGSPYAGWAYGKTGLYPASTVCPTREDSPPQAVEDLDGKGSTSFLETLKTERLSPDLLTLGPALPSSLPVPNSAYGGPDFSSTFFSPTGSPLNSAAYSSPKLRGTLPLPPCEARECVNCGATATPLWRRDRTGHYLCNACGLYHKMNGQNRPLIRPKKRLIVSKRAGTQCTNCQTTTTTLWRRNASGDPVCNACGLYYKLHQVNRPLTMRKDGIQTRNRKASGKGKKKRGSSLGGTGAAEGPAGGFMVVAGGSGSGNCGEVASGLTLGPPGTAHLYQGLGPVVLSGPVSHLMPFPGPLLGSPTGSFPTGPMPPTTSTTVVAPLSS
UniProt P52655, sequence (P52655 whole entry, looked up): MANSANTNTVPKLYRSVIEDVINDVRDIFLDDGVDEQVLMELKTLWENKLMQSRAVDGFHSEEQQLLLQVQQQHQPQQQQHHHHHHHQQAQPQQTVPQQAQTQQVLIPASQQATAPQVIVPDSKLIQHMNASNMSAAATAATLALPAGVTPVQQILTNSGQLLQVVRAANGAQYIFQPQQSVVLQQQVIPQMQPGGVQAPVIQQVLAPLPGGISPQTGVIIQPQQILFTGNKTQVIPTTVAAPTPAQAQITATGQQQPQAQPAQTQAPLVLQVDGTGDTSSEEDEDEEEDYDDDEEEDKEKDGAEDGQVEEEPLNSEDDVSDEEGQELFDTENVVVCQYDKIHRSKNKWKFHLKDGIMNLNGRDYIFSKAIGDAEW
UniProt P02008, sequence (P02008 whole entry, looked up): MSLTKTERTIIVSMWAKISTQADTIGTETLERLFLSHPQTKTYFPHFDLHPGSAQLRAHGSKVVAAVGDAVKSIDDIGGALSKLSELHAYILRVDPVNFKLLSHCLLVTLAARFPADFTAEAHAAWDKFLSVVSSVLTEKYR
UniProt O00165, sequence (O00165 whole entry, looked up): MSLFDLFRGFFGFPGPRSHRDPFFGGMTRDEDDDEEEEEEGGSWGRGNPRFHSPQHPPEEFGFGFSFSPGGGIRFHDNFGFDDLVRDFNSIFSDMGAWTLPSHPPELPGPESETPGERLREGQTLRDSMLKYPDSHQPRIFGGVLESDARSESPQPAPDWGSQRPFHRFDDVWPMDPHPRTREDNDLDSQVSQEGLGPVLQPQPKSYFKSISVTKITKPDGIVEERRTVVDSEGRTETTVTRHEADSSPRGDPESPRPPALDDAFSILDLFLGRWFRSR
UniProt O00291, sequence (O00291 whole entry, looked up): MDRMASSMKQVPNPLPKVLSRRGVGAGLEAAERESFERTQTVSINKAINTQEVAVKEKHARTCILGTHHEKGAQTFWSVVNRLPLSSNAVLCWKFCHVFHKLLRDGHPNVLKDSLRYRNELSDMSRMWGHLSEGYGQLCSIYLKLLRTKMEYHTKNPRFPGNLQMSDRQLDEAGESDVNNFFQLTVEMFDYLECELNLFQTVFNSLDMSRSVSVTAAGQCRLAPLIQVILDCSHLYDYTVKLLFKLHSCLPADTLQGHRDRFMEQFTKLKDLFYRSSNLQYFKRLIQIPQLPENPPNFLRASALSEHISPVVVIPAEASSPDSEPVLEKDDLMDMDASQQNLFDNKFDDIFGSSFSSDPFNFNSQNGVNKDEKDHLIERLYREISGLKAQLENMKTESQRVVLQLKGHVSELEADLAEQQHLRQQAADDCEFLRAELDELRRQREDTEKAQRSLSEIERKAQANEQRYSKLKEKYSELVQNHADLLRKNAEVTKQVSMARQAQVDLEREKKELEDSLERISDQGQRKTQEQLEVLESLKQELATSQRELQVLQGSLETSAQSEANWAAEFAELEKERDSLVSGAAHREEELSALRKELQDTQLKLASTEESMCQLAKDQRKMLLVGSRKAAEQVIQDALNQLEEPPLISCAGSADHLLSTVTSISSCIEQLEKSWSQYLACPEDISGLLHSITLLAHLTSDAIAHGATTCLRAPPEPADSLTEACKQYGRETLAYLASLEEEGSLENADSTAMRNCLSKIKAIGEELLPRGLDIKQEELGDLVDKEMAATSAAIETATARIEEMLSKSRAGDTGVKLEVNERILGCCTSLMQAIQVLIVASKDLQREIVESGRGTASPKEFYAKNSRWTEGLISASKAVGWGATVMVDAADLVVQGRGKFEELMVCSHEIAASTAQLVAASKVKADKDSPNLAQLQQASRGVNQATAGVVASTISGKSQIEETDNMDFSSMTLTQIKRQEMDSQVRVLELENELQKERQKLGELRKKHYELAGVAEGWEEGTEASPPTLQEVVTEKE
UniProt O15117, sequence (O15117 whole entry, looked up): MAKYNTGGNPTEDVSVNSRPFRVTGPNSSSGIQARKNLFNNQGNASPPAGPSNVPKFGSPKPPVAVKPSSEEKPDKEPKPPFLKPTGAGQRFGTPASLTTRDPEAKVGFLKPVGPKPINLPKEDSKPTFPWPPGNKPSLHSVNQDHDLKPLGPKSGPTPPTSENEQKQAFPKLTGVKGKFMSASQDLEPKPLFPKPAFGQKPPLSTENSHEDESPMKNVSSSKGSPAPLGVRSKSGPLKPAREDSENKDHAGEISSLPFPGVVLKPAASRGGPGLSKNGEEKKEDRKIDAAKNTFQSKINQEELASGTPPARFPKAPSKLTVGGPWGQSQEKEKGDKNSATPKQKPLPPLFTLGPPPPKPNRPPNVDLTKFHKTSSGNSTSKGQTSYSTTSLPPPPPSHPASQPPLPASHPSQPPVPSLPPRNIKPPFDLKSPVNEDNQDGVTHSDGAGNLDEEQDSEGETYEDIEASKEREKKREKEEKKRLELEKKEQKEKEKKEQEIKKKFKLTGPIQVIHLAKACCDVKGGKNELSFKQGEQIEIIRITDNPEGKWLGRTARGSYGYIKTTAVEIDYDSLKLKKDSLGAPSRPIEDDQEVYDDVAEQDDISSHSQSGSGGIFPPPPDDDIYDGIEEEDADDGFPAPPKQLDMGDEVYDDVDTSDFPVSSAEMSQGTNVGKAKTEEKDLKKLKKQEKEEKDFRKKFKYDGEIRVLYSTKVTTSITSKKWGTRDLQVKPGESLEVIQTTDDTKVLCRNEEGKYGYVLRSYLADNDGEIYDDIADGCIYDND
UniProt Q53FT3, sequence (Q53FT3 whole entry, looked up): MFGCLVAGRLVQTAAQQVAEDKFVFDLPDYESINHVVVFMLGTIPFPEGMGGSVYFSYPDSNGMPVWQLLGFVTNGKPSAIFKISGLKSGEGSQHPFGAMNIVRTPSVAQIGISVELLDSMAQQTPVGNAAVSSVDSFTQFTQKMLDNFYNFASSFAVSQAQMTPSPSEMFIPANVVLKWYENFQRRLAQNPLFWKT
UniProt P36969, sequence (P36969 whole entry, looked up): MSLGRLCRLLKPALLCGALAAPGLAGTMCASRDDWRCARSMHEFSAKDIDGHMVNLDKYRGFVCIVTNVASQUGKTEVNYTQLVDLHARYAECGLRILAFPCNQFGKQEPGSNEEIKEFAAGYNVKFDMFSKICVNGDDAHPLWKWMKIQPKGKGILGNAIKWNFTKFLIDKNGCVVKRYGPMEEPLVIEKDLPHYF

log2 fold change, inactive:
FKBP3 (UniProt Q00688) -0.012, GPX4 (UniProt P36969) 0.057, HEXA (UniProt P06865) 0.007, HECTD1 (UniProt Q9ULT8) -0.003, GLUD2 (UniProt P49448) 0.036, GBF1 (UniProt Q92538) -0.022, HIKESHI (UniProt Q53FT3) 0.003, HBZ (UniProt P02008) 0.042, HIP1 (UniProt O00291) -0.004, HADHB (UniProt P55084) -0.184, GTPBP6 (UniProt O43824) 0.01, GOLPH3 (UniProt Q9H4A6) -0.014, GSTO1 (UniProt P78417) -0.001, GYG1 (UniProt P46976) 0.005, ICMT (UniProt O60725) -0.001, FANCD2 isoform 1 (UniProt Q9BXW9) 0.012, GMEB1 (UniProt Q9Y692) -0.005, GALNT2 (UniProt Q10471) 0, GCC2 (UniProt Q8IWJ2) -0.017, HAX1 (UniProt O00165) -0.014, GGT7 (UniProt Q9UJ14) -0.027, HDAC7 isoform 5 (UniProt Q8WUI4) 0.007, HSPA8 (UniProt E9PK54) 0.032, HIST2H3A (UniProt Q71DI3) -0.028, FLNA (UniProt P21333) -0.032, H2AFX (UniProt P16104) 0.072, GTF2A1 (UniProt P52655) -0.011, GATA1 (UniProt P15976) -0.015, GALNT1 (UniProt Q10472) 0.022, FMC1 (UniProt Q96HJ9) 0.004, GDE1 (UniProt Q9NZC3) 0.019, IDH3A (UniProt P50213) 0.023, FARS2 (UniProt O95363) 0.061, FYB1 isoform 3 (UniProt O15117) -0.01

compound: C1=CC2=C(C=CC(=C2)/C=C\3/C(=O)NC(=NCC4=CC=CS4)S3)N=C1; test: as above
Procedure, shortened: as §1

log2 fold change, inactive:
FKBP3 (UniProt Q00688) 0.013, GPX4 (UniProt P36969) -0.007, HEXA (UniProt P06865) 0.024, HECTD1 (UniProt Q9ULT8) 0.025, GLUD2 (UniProt P49448) 0.003, GBF1 (UniProt Q92538) 0.075, HIKESHI (UniProt Q53FT3) 0.073, HBZ (UniProt P02008) 0.143, HIP1 (UniProt O00291) 0.018, HADHB (UniProt P55084) 0.063, GTPBP6 (UniProt O43824) 0.041, GOLPH3 (UniProt Q9H4A6) 0.011, GSTO1 (UniProt P78417) 0.006, GYG1 (UniProt P46976) 0.089, ICMT (UniProt O60725) 0.214, FANCD2 isoform 1 (UniProt Q9BXW9) 0.145, GMEB1 (UniProt Q9Y692) -0.006, GALNT2 (UniProt Q10471) 0.009, GCC2 (UniProt Q8IWJ2) -0.076, HAX1 (UniProt O00165) 0.087, GGT7 (UniProt Q9UJ14) -0.001, HDAC7 isoform 5 (UniProt Q8WUI4) -0.126, HSPA8 (UniProt E9PK54) 0, HIST2H3A (UniProt Q71DI3) 0.011, FLNA (UniProt P21333) -0.022, H2AFX (UniProt P16104) 0.014, GTF2A1 (UniProt P52655) -0.094, GATA1 (UniProt P15976) 0.032, GALNT1 (UniProt Q10472) 0.031, FMC1 (UniProt Q96HJ9) 0.108, GDE1 (UniProt Q9NZC3) -0.047, IDH3A (UniProt P50213) 0.021, FARS2 (UniProt O95363) -0.03, FYB1 isoform 3 (UniProt O15117) 0.057

compound: C1=CC2=NC=CN=C2C=C1/C=C/3\C(=O)NC(=O)S3; test: as above
Procedure, shortened: as §1

log2 fold change, inactive:
FKBP3 (UniProt Q00688) -0.004, GPX4 (UniProt P36969) 0.006, HEXA (UniProt P06865) 0.004, HECTD1 (UniProt Q9ULT8) 0.087, GLUD2 (UniProt P49448) -0.011, GBF1 (UniProt Q92538) 0.028, HIKESHI (UniProt Q53FT3) 0.02, HBZ (UniProt P02008) 0.006, HIP1 (UniProt O00291) -0.056, HADHB (UniProt P55084) 0.024, GTPBP6 (UniProt O43824) 0.066, GOLPH3 (UniProt Q9H4A6) 0.008, GYG1 (UniProt P46976) -0.039, ICMT (UniProt O60725) -0.064, FANCD2 isoform 1 (UniProt Q9BXW9) 0.02, GMEB1 (UniProt Q9Y692) 0.009, GALNT2 (UniProt Q10471) 0.022, GCC2 (UniProt Q8IWJ2) 0.034, HAX1 (UniProt O00165) 0.008, GGT7 (UniProt Q9UJ14) -0.004, HDAC7 isoform 5 (UniProt Q8WUI4) -0.008, HSPA8 (UniProt E9PK54) 0.034, HIST2H3A (UniProt Q71DI3) 0.221, FLNA (UniProt P21333) 0.005, H2AFX (UniProt P16104) 0.274, GTF2A1 (UniProt P52655) 0.034, GATA1 (UniProt P15976) 0.028, GALNT1 (UniProt Q10472) 0.006, FMC1 (UniProt Q96HJ9) -0.063, GDE1 (UniProt Q9NZC3) 0.05, IDH3A (UniProt P50213) 0.017, FARS2 (UniProt O95363) -0.018, FYB1 isoform 3 (UniProt O15117) 0.006

log2 fold change, active:
GSTO1 (UniProt P78417) 0.278
